Each structure is given as a SMILES string. Activity calls are given as the source filed them. Rule for the calls: active = hit-call score of the fitted dose curve at least 0.9, where 1 is the maximum; inactive = score below 0.9.

Read-out in this test: C-C motif chemokine 2 (Homo sapiens) (UniProt P13500)
Nature of the test: BSK_KF3CT_MCP1: BioMAP Diversity Plus: KF3CT Assay for Monocyte Chemoattractant Protein 1 (MCP1/CCL2) Biomarker Activity (AID 2283073). The note with it: primary human keratinocytes with fibroblasts; actives raise or lower the signal. As to the method: BSK_KF3CT is a cell-based, multiplexed-readout assay that uses keratinocytes and foreskin fibroblasts, a human skin primary cell co-culture, with measurements taken at 24 hours after chemical dosing in a 96-well plate.BSK_KF3CT_MCP1 is an assay component measured in the BSK_KF3CT assay. It measures MCP-1 antibody related to regulation of gene expression using ELISA technology.Data from the assay component BSK_KF3CT_MCP1 was analyzed into 1 assay endpoint. This assay endpoint, BSK_KF3CT_MCP1, was analyzed with bidirectional fitting relative to DMSO as the negative control and baseline of activity. Using a type of binding reporter, gain or loss-of-signal activity can be used to understand changes in the signaling as they relate to the gene CCL2. Furthermore, this assay endpoint can be referred to as a primary readout, because this assay has produced multiple assay endpoints where this one serves a signaling function. To generalize the intended target to other relatable targets, this assay endpoint is annotated to the cytokine intended target family, where the subfamily is chemotactic factor.
The levels of cell surface (or secreted, indicated by the prefix "s") biomarker endpoints were measured by ELISA. Overt cytotoxicity to cells in confluent adherent cultures (all systems other than the BT system) was assessed by measuring total protein levels using sulforhodamine B (SRB) staining in parallel cultures at the time of biomarker measurements, indicated as SRB endpoints. For proliferation assays for adherent cell types, individual cell types are cultured at sub-confluence and relative cell numbers quantified by SRB staining at time points optimized for each system (48 h: 3C and CASM3C systems; 72 h: BT and HDF3CGF systems; 96 h: SAg system). SRB was performed by staining cells with 0.1% SRB after fixation with 10% TCA and reading wells at 560 nm.Viability and proliferation of PBMC (T cells) was quantified by Alamar Blue reduction for the SAg and BT systems. For PBMC viability (referred to as PBMC Cytotoxicity within the assay endpoint names), cells were plated (75,000/well in a 96-well plate) and then chemical samples added for 1 h before addition of activators, SEB and TSST-1 (20 ng/mL final concentration each). Cells were incubated for 90 h. Then, Alamar Blue (20 uL/well) (Invitrogen, Cat DAL1100) was added for 6 h, and the plates were read with a fluorescence microplate reader at 546/580 nm (excitation/emission). For PBMC proliferation, cells were plated and activated as above but incubated for only 16 h prior to addition of Alamar Blue. Plates were read after 6 h.
On to `O=C(CCl)NCO`, for which the result was inactive. Usually AC50 stands for the concentration at which the activity in the assay is half-maximal. With `CC(C)N(C(=O)CCl)c1ccccc1`, the AC50 is 11.1 µM (active). Turning to `O=[N+]([O-])c1cccc2ccccc12`, the outcome was inactive.

With `CC(C=O)Cc1ccc2c(c1)OCO2` (stereo not given), the outcome was inactive. In the case of `Cc1c([N+](=O)[O-])c(C)c([N+](=O)[O-])c(C(C)(C)C)c1[N+](=O)[O-]`, the AC50 was 34 µM (active). Still for that read-out and setting: the same measure for `CCCCCCCCCCCCc1cccc(S(=O)(=O)O)c1`: 28.7 µM (active). On to `Clc1cccc(Cl)c1Cl`, for which the outcome was inactive. As for `Cc1ccccc1OP(=O)(Oc1ccccc1C)Oc1ccccc1C`, the AC50 is 12.1 µM (active). Regarding `CCOC(=O)C(SP(=S)(OC)OC)c1ccccc1` (stereo not given), the result was inactive. The same measure, in the same setting: as for `CCOP(=O)(OCC)SCCSCC`, the entry is “inactive”.

Take `COCC(=O)N(c1c(C)cccc1C)[C@H](C)C(=O)OC`: the outcome was inactive. The same measure, in the same setting: the same measure for `CCN(CC)C(=O)C(Cl)=C(C)OP(=O)(OC)OC`: “inactive”; for `N#Cc1cccnc1`: “inactive”; for `CCOP(=S)(OCC)OP(=S)(OCC)OCC`: “inactive”. Take `O=S(=O)(C(Cl)(Cl)Cl)C(Cl)(Cl)Cl`: the AC50 is 2.37 µM (active). Take `CC(C)(C)c1ccccc1O`: the outcome was inactive. The same measure, in the same setting: as for `NC(=O)CCl`, the entry is “inactive”; as for `CC(C)(COCC1CO1)COCC1CO1` (stereo not given), “inactive”; as for `Oc1c(Br)cc(Br)cc1Br`, “inactive”. On the same count and under the same terms, the same measure for `CCOP(=S)(OCC)SCS(=O)(=O)C(C)(C)C`: “inactive”; for `C#CCOC(=O)/C=C(C)/C=C/CC(C)CCCC(C)C` (stereo not given): “inactive”; for `c1ccc(-c2cccc(-c3ccccc3)c2)cc1`: “inactive”.

Turning to `O=[N+]([O-])c1ccc(Nc2ccccc2)cc1`, the result was inactive. On to `CCOC(=O)CCN(SN(C)C(=O)Oc1cccc2c1OC(C)(C)C2)C(C)C`, for which the result was inactive. Same read-out and setting: as for `OCCN(CCO)CCO`, the entry is “inactive”; as for `O=C(O)COc1cc(Cl)c(Cl)cc1Cl`, “inactive”; as for `Cc1cc(C(C)(C)c2ccc(O)c(C)c2)ccc1O`, “inactive”.

Take `Cc1ccccc1OP(=O)(Oc1ccccc1)Oc1ccccc1`: the outcome was inactive. The same measure, in the same setting: the same measure for `Nc1ccc(N)cc1`: “inactive”; for `CC(C)=CC1C(C(=O)OCc2cccc(Oc3ccccc3)c2)C1(C)C` (stereo not given): “inactive”. With `Nc1c(Oc2ccccc2)cc(O)c2c1C(=O)c1ccccc1C2=O`, the outcome was inactive. Turning to `CCOP(=O)(OCC)OC(=CCl)c1ccc(Cl)cc1Cl`, the AC50 was 20 µM (active). Take `Cc1ccc2nc3sc(=O)sc3nc2c1`: the outcome was inactive. With `O=C1C=CC(=O)c2ccccc21`, the AC50 is 3.45 µM (active). With `O=C(N[C@H]1CN2CCC1CC2)c1ccc2c(c1)OCCO2`, the outcome was inactive. Same read-out and setting: the same measure for `Cc1cc(C)cc(C)c1`: “inactive”.

For `OC(Cc1ccccc1Cl)(Cn1cncn1)C1(Cl)CC1` (stereo not given), the result was inactive. Turning to `O=C(O)C1(c2ccc3c(c2)OC[C@H](Cc2ccc(-c4ccccc4)cc2)[C@H]3O)CCCC1`, the AC50 was 13.6 µM (active). Regarding `Cc1cc(Cl)ccc1N`, the result was inactive. Still for that read-out and setting: the same measure for `Oc1ccc(Cc2ccc(O)cc2)cc1`: “inactive”.

These data come from PubChem BioAssay (EPA / NIEHS).
